High-throughput results deposited in PubChem by National Center for Advancing Translational Sciences (NCATS).
Hits are enriched below; roughly 11% of the tested compounds scored in any of these assays.
L3MBTL1 inh: qHTS Assay for the Inhibitors of L3MBTL1; AlphaScreen L3MBTL1–H3K9me1 peptide binding; Potency, µM (titrated, usually from 57.1 µM), for inactives: top-dose activity, negative = inhibition, actives largely listed as inhibitors; actives 0.66% (n = 230,000); also: % is scaled to controls: 0 for no effect and ±100 for the full control effect; nearly all actives have a fitted effect of over 60% in size
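L3MBTL1 (50 nM) pre-complexed 30 min with biotinylated H3(1-15)K9me1 peptide (75 nM), then compounds added for 30 min at room temperature; AlphaScreen streptavidin donor/nickel chelate acceptor beads (10 ug/mL final) read after 30 min dark incubation.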
JMJD2A Tudor inh: qHTS Assay for Inhibitors of JMJD2A-Tudor Domain. Lysine-specific demethylase 4A (Homo sapiens), O75164. AlphaScreen JMJD2A-Tudor / H3K4me3 peptide binding. Potency, µM (top dose mostly 114 µM), for the others: at the top dose activity change, negative = inhibition, actives largely listed as inhibitors. actives 4.4% (n = 390,000). AID 504339, 2011; also: % is scaled to controls: 0 for no effect and ±100 for the full control effect; nearly all actives have a fitted effect of over 50% in size
HP1b chromo inh: HTS for Inhibitors of HP1-beta Chromodomain Interactions with Methylated Histone Tails; AlphaScreen HP1-beta / biotin-H3K9me3 peptide binding; Potency, µM (top dose mostly 114 µM), for the others: at the highest dose activity change, negative = inhibition, hits mostly inhibitors; Chromobox protein homolog 1 (Homo sapiens), P83916; actives 0.56% (n = 390,000); also: nearly all actives have a fitted effect of over 70% in size
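HP1-beta protein (50 nM final) preincubated 30 min at room temperature with biotinylated H3(1-18)K9me3 peptide (50 nM) in PBS pH 7.4, 0.01% Tween-20, then compound added for 30 min. AlphaScreen streptavidin donor/nickel chelate acceptor beads (10 ug/mL final), 30 min dark, luminescence read.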
BAZ2B inh: qHTS Assay for Inhibitors of BAZ2B; Bromodomain adjacent to zinc finger domain protein 2B (Homo sapiens), Q9UIF8; AlphaScreen BAZ2B-H3K14Ac peptide displacement; Potency, µM (doses to about 114 µM), inactives show at the highest dose activity change, negative = inhibition, hits mostly inhibitors; actives 4.4% (n = 360,000); also: % is scaled to controls: 0 for no effect and ±100 for the full control effect; nearly all actives have a fitted effect of over 60% in size
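AlphaScreen displacement: compounds (up to 110uM) incubated 30 min at room temperature with a preformed 50 nM BAZ2B/50 nM biotinylated H3K14Ac peptide complex in PBS pH 7.4 with Tween-20. Donor and acceptor beads at 10 ug/mL final added, 20 min light-protected before reading.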
G9a inh: qHTS Assay for Inhibitors of Histone Lysine Methyltransferase G9a; AID 504332, 2011; actives 8.8% (n = 350,000); Potency, µM (doses to about 102 µM), without a hit: at the highest dose activity, negative = inhibition, usual class: inhibitors; G9a H3K9 monomethylation, AlphaScreen, 2 h; also: % is scaled to controls: 0 for no effect and ±100 for the full control effect; nearly all actives have a fitted effect of over 75% in size
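Signal arises when biotinylated H3K9 peptide, once monomethylated, bridges streptavidin donor and antibody-captured acceptor beads. Enzyme at 20 nM was preincubated 15 min with test compounds; peptide 500 nM and SAM 20 uM then reacted for 2 h.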
An asterisk follows results filed as active; ? = inconclusive; . = no result shown; [ ] = dose if it differs, or a comment. Calls follow the shape of the dose curve; as a rule, active = well fitted inhibition curve with a large enough effect; inconclusive = small, poorly fitted or top-dose-only effect; inactive = no such curve, though single readings can be large or run the other way. Potency is read from the fitted curve at half-maximal effect.

SMILES	L3MBTL1 inh	JMJD2A Tudor inh	HP1b chromo inh	BAZ2B inh	G9a inh
Nc1nc2ncc(C(=O)c3cc(F)ccc3O)cc2s1	8%	3%	29%	-12%	.
Cn1c2ccccc2c2cc(/C=N/NC(=O)c3cc(O)ccc3O)ccc21	.	32µM*	?	45µM*	40µM*
c1ccc(-c2nc(N3CCOCC3)c3ccccc3n2)nc1	.	-33%	42%	?	?
Cc1noc2ncnc(Sc3ccc(Br)cc3)c12	-5%[11.4 µM]	12%	81%	11%	-2%
O=C(O)c1ccc2c(c1)C(=O)N(Cc1ccco1)C2=O	-24%	?	-19%	-23%	56µM*
O=C(CCc1nc2ccccc2c(=O)[nH]1)Nc1ccc(F)cc1	-1%	13%[57.1 µM]	28%	1%	17%
Brc1ccc(-c2nn3c(-c4ccco4)nnc3s2)o1	-15%	?	2%	50µM*	14µM*
COc1ccc(C(=O)/C=C/c2ccc(O)cc2)c(O)c1CC=C(C)C	-14%	45µM*	?	?	?
Cn1c(=O)c2[nH]c(CN(Cc3ccccc3)Cc3ccccc3)nc2n(C)c1=O	0%	-8%	21%	2%	-1%[59 µM]
S=c1[nH]nc(-c2c[nH]c3ccccc23)o1	.	?	55%	-15%	?
OC1CCN(Cc2nc(Cc3ccccc3Cl)no2)CC1	9%	-12%	33%	-1%	13%
COc1cc(/C=N/N(C)c2ccccc2)ccc1O	.	56µM*	?	45µM*	14µM*
Cc1nc2ccc(S(=O)(=O)CCC(=O)Nc3ccc(F)cc3C)cc2s1	.	71µM*	-11%	-3%	4.5µM*
COc1ccc(NC(=O)NC2CCCc3ccccc32)c(OC)c1 (stereo not given)	.	-13%	23%	-19%	0%
O=S(=O)(c1ccc(Cl)cc1)c1nc(-c2ccccc2F)oc1NCc1ccccc1	.	-16%	3%	?	-29%[59 µM]
Cc1ccc(NC(=O)CCc2nc3sc4c(c3c(=O)[nH]2)CCCC4)c(Br)c1	-27%	?	2%	50µM*	?
CN(C(=O)N1CCN(c2ccccn2)CC1)c1ccccc1	-1%	-6%	22%	-5%	-32%[59 µM]
O=C(N/N=C/c1ccccn1)c1cc([N+](=O)[O-])cc([N+](=O)[O-])c1	.	56µM*	20%	50µM*	15%
Cc1ccc(S(=O)(=O)N2CCN(C(=O)CCOc3ccccc3C)CC2)cc1C	-4%	-5%	23%	11%	-51%
CC(C)CSc1nnc2c(n1)[nH]c1ccccc12	.	-26%	26%	7%	13%
Cc1ccc(NS(=O)(=O)c2cccc(F)c2)cc1C	.	-1%	.	.	.
O=C(Nc1nc2ccccc2s1)C1CCCN1S(=O)(=O)c1ccc(Cl)cc1 (stereo not given)	-8%	-31%	9%	-2%	-1%[59 µM]
Cc1ccccc1CNC(=O)CCC(=O)N1CCSc2ccccc21	.	-17%	14%	-26%	5%[59 µM]
COc1ccc(C)cc1Nc1n[n+](-c2ccccc2)c(-c2ccc(N(C)C)cc2)s1	0%	50µM*	?	28µM*	50µM*
O=S(=O)(c1ccccc1Br)N1CCN(c2nc(-c3ccccc3)nc3ccccc23)CC1	.	-13%	33%	.	.
SMILES	L3MBTL1 inh	JMJD2A Tudor inh	HP1b chromo inh	BAZ2B inh	G9a inh
COc1cccc(NC(=O)CN(C)C(=O)c2cc(-c3ccc(C)o3)nc3ccccc23)c1	3%	?	1%	-32%	?
CCCCN(CCCC)S(=O)(=O)c1ccc(SCC(=O)OCC)c([N+](=O)[O-])c1	.	?	79µM*	-31%	-8%
COc1ccccc1CNc1ccc(-c2nc(C)no2)cc1[N+](=O)[O-]	.	-6%	52%	-2%	-26%[59 µM]
O=C(N/N=C/C=C/c1ccco1)C(O)c1ccccc1 (stereo not given)	.	56µM*	-6%	.	.
Cc1ccc2c(c1)c(C)c(C)n2CC(O)Cn1nc(C)c(Br)c1C (stereo not given)	-10%	50µM*	-36%	45µM*	?
CC1=NN(c2ccccc2)C(=O)/C1=C\N(O)c1ccccc1	-1%	?	30%	-11%	.
Cc1ccc(OCc2nc(C#N)c(NCCCn3ccnc3)o2)cc1	-4%	8%[11.4 µM]	-20%	50µM*	?
CC1CCCCN1C(=O)COC(=O)c1ccc(=O)n(Cc2ccccc2)n1 (stereo not given)	-1%	-1%	12%	-4%	23%[2.33 µM]
COc1ccc(C2C(C(C)=O)=C(C)Nc3ncnn32)cc1[N+](=O)[O-] (stereo not given)	.	89µM*	55%	-4%	12%
COC(=O)C1CCN(C(=O)CSc2nc3ccc(OC)cc3[nH]2)CC1	25%	-9%	21%	2%	50µM*
CCn1c(-c2csc3c2CCCC3)n[nH]c1=S	-7%	10µM*	-22%	-7%	7.9µM*
Cc1cn2c(=O)cc(COc3ccc(NC(=O)COc4ccccc4)cc3)nc2s1	.	-9%	34%	-21%	-1%[59 µM]
O=C(CSc1nnc(NC(=O)c2ccccc2F)s1)NCc1ccco1	.	-20%	7%	?	19%[12.7 µM]
CC(C)c1ccc(C2c3c(-c4ccccc4O)n[nH]c3C(=O)N2CCc2ccccc2)cc1 (stereo not given)	.	-9%	31%	-1%	11%[59 µM]
O=C(NCc1ccco1)c1cnn2c1NC(c1ccccc1)CC2C(F)(F)F (stereo not given)	0%	?	9%	12%	6%[12.7 µM]
Cc1ccccc1CNC(=O)C(=O)NCC(c1ccco1)S(=O)(=O)c1cccs1 (stereo not given)	.	-24%	-9%	-6%	-1%[59 µM]
N#Cc1ccsc1NC(=O)CN1CCN(c2ccc(O)cc2)CC1	-12%	?	?	-35%	18µM*
COc1ccc(C2C(C(C)=O)=C(O)C(=O)N2Cc2ccccc2)c(OC)c1 (stereo not given)	.	2%	16%	-3%	50µM*
